Assay outcomes deposited in PubChem by several laboratories.
NCOA2 inhibitor = inhibits human steroid receptor coactivator 2. HEK293 GAL4-SRC2 luciferase reporter, luminescence. inhibition, % at 9 µM. hit rate 0.17% among 370,000. AID 651957;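 active = inhibition above the mean inhibition of all tested compounds plus 3 SD, set per campaign, cut at about 52% in these data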
NCOA3 inh = human NCOA3 inhibition; Q9Y6Q9; HEK293 GAL4-SRC3 luciferase reporter, luminescence; inhibition, % at 3.6 µM; hit rate 0.17% among 360,000;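 active = inhibition above a per-campaign cutoff, the mean of all compounds plus 3 SD, cut at about 60% in these data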;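 note: higher means less SRC3-driven luciferase light from the GAL4 reporter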
EBV LMP1 NFkB = inhibitors of Epstein-Barr LMP1-induced NF-kappaB reporter | LMP1-induced NF-kappaB luciferase reporter cells, luminescence | inhibition, % at 12.5 µM | hit rate 0.69% among 350,000; in the data active = inhibition above about 41%
NR5A2 inv ag = inverse agonists of human LRH-1 (NR5A2). HEK293T StAR-luciferase reporter, LRH-1 transfected, 24 h. inhibition, % at 3.6 µM. hit rate 0.13% among 360,000. O00482;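 active = inhibition above the mean inhibition of all tested compounds plus 3 SD, cut at about 73% in these data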
NCOA1 inh = human NCOA1 inhibition. Q15788. HEK293 GAL4-SRC1 luciferase reporter, luminescence. inhibition, % at 3.6 µM. hit rate 0.12% among 360,000;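 active = inhibition above the campaign mean plus 3 SD, with each screening campaign given its own cutoff, cut at about 60% in these data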
Each line names hits and unclear results; the compound was inactive in the other large screens; ! = not active in a repeat. The list is not random: actives were taken first. Their share in the collection is about 0.78%.

C=CCn1c(SCC(=O)C(C)(C)C)nnc1-c1cccs1	none
COc1ccc(-c2csc(NC(=O)C3CCN(c4ncnc5sc(C)c(C)c45)CC3)n2)cc1OC	NCOA1 inh 79.3
Cc1cccc(NC(=O)CN2C(=O)CCSc3ccccc32)c1C	none (no result: NCOA3 inh, EBV LMP1 NFkB, NR5A2 inv ag, NCOA1 inh)
Cc1ccc2nc(-c3ccc(NC(=O)CSc4nnc(-c5ccccc5)n4Cc4ccco4)cc3)sc2c1	none (no result: NCOA3 inh, EBV LMP1 NFkB, NR5A2 inv ag, NCOA1 inh)
COC(=O)C1CN(Cc2ccc(Cl)cc2)CCS(=O)(=O)N1Cc1cn(Cc2ccc(F)cc2)nn1 (configuration not stated)	none (no result: NCOA3 inh, EBV LMP1 NFkB, NR5A2 inv ag, NCOA1 inh)
CCCCCN1C=CC(=C2C(=O)c3ccccc3C2=O)C=C1	NCOA2 inhibitor 82.9, EBV LMP1 NFkB 76.2
CC(C)(C)c1ccc(C2CC2C(=O)N/N=C\c2ccc[nH]2)cc1 (configuration not stated)	NCOA3 inh 71, NR5A2 inv ag 89
COCCn1c(C)cc(C2=NNC(=Nc3ccc(Cl)cc3Cl)SC2)c1C	none
COc1ccc(O)c(/C=N/Nc2nc(Nc3ccccc3)nc(-n3nc(C)cc3C)n2)c1	EBV LMP1 NFkB 62.0
O[C@@H]1[C@@H](O)C=C2CCN3Cc4cc5c(cc4[C@H]1C23)OCO5 (some centres not stated)	NCOA3 inh 89, NR5A2 inv ag 98, NCOA1 inh 75
Clc1ccccc1CSc1nnc([C@@H]2CCCN2)o1	none
Fc1ccc(-c2nnc(-n3nnc4ccccc43)c3ccccc23)cc1	EBV LMP1 NFkB 53
Cc1cccc(CN2CCN(C3CN(Cc4cn(Cc5ccc(C(F)(F)F)cc5)nn4)S(=O)(=O)C3)CC2)c1 (configuration not stated)	none (no result: NCOA3 inh, EBV LMP1 NFkB, NR5A2 inv ag, NCOA1 inh)
COc1ccc(-c2ccc3c(c2)S(=O)(=O)c2cccc(C(=O)NCc4cc(C)oc4C(F)(F)F)c2C3=O)cc1OC	EBV LMP1 NFkB 86 (no result: NCOA2 inhibitor)
CCc1nonc1NC(=O)c1oc2ccc(F)cc2c1C	EBV LMP1 NFkB 41.9
CCCCN1C(=O)N2Cc3cc(OC)ccc3C2CS1(=O)=O (configuration not stated)	none (no result: NCOA3 inh, EBV LMP1 NFkB, NR5A2 inv ag, NCOA1 inh)
CC1CC(C)C[N+](=C2C=C(N3CCCC3)CC(C)(C)C2)C1 (configuration not stated)	EBV LMP1 NFkB 41.6
COC(=O)c1cn(NC(=O)C2CCC(C)CC2)c(=O)c2ccccc12 (configuration not stated)	none
O=C(CCc1ccccc1)N[C@H]1[C@H](OCc2ccccc2)CCC[C@@]12C(=O)N(Cc1ccccc1)c1ccc(-c3cnccn3)cc12	none (no result: NCOA3 inh, EBV LMP1 NFkB, NR5A2 inv ag, NCOA1 inh)
CCc1noc(C)c1C(=O)N(C)CC(=O)Nc1ccc(OC)cc1	none
CC1(C)CC(N2CCCC2)=CC(=[N+]2CCCCCC2)C1	none
O=C(Nc1nnc(C23CC4CC(CC(C4)C2)C3)s1)c1ccc(N2C(=O)CCC2=O)cc1	EBV LMP1 NFkB 81
COC1C(CO)OC(n2c3c(Cl)cccc3c3c4c(c5c6cccc(Cl)c6[nH]c5c32)C(=O)NC4=O)C(O)C1O (configuration not stated)	NCOA3 inh 64, EBV LMP1 NFkB 60, NCOA1 inh 70
CCCS(=O)(=O)Nc1ccc(Nc2c3ccccc3nc3ccccc23)c(OC)c1	NCOA3 inh 70, EBV LMP1 NFkB 43, NCOA1 inh 66
CCCn1nc(C(=O)Nc2nc(-c3ccccn3)cs2)c2ccccc2c1=O	none
CCCc1c(C(=O)Nc2ccc(N3CCOCC3)cc2)cnn1-c1ccccc1	none
COCCCN=C1NN=C(c2cc(C)n(Cc3ccco3)c2C)CS1	none
C(=NN1CCCCCC1)c1cccc2ccccc12	none
CCCCCCNC(=O)C1CSCCS(=O)(=O)N1Cc1ccc(C)cc1 (configuration not stated)	none (no result: NCOA3 inh, EBV LMP1 NFkB, NR5A2 inv ag, NCOA1 inh)
O=C(c1nc2nc(-c3ccccc3)cc(C(F)(F)F)n2n1)N1CCCCC1	none
COC(=O)C(=O)C1CCc2c(Cl)cc(OC)c(OC)c2C1=O (configuration not stated)	EBV LMP1 NFkB 87
CC(=O)OC1CCC2(C)C(CCC3C4CC=C(C(C)=O)C4(C)OC(=O)CC32)C1 (configuration not stated)	NCOA2 inhibitor 59, EBV LMP1 NFkB 79
O=C(O)C(O)c1ccccc1 (configuration not stated)	EBV LMP1 NFkB 82.8!
